# Results reported in ChEMBL document CHEMBL1961873, “Compounds: GSK PKIS; Assays: Nanosyn kinase panel” (2012).
# Columns and labels:
# [1] = molecular target: Sphingosine kinase 1 (Homo sapiens) (UniProt Q9NYA1); conditions: at 1 µM;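 note: mean SPHK1 inhibition value reported from the GSK PKIS kinase panel screen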
# [2] = molecular target: T1, Sphingosine kinase 2 (Homo sapiens) (UniProt Q9NRA0); conditions: at 0.1 µM
# T1 sequence (whole entry): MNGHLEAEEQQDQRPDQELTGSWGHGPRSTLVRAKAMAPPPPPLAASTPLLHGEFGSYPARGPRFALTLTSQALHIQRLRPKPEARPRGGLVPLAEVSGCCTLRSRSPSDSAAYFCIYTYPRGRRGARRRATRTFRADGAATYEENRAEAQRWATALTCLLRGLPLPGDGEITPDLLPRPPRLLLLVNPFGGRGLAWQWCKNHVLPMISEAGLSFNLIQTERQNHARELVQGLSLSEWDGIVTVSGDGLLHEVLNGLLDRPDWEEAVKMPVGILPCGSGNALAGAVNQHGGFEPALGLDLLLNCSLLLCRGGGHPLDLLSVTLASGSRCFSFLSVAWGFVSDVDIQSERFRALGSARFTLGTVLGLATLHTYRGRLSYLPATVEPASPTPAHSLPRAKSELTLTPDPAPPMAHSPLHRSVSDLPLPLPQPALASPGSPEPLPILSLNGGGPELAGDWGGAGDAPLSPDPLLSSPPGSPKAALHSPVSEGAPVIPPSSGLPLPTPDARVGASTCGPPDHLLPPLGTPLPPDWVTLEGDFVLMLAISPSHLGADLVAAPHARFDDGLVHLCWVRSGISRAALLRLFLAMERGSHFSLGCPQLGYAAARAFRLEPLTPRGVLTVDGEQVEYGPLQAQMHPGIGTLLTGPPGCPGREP
# [3] = molecular target: T1, Sphingosine kinase 2 (Homo sapiens); conditions: at 1 µM
# [4] = molecular target: Casein kinase II subunit alpha (Homo sapiens) (UniProt P68400); conditions: at 0.1 µM
# [5] = molecular target: Casein kinase II subunit alpha (Homo sapiens) (UniProt P68400); conditions: at 1 µM
# [6] = molecular target: T2, Inhibitor of nuclear factor kappa-B kinase subunit alpha (Homo sapiens) (UniProt O15111); conditions: at 0.1 µM
# T2 sequence (whole entry): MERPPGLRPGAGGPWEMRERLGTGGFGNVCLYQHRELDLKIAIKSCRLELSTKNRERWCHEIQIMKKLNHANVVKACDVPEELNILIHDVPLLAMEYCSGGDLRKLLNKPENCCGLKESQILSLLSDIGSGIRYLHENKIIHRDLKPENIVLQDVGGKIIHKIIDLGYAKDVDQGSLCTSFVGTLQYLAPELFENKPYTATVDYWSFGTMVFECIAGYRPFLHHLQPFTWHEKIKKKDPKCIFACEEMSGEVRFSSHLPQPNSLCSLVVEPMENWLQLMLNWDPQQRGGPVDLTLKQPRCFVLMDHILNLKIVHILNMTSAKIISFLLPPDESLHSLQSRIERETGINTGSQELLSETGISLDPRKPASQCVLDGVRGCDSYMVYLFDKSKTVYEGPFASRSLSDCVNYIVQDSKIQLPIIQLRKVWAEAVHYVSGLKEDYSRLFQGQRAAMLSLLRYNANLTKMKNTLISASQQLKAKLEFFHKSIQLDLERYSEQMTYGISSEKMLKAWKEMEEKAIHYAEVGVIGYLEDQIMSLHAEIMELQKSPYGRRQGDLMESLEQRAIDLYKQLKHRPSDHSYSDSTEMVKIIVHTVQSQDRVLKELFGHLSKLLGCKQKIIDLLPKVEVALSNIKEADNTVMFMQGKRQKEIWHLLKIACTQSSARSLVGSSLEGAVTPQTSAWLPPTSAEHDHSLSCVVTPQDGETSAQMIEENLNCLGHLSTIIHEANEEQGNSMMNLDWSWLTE
# [7] = molecular target: T2, Inhibitor of nuclear factor kappa-B kinase subunit alpha (Homo sapiens); conditions: at 1 µM
# [8] = molecular target: T3, Inhibitor of nuclear factor kappa-B kinase subunit beta (Homo sapiens) (UniProt O14920); conditions: at 0.1 µM
# T3 sequence (whole entry): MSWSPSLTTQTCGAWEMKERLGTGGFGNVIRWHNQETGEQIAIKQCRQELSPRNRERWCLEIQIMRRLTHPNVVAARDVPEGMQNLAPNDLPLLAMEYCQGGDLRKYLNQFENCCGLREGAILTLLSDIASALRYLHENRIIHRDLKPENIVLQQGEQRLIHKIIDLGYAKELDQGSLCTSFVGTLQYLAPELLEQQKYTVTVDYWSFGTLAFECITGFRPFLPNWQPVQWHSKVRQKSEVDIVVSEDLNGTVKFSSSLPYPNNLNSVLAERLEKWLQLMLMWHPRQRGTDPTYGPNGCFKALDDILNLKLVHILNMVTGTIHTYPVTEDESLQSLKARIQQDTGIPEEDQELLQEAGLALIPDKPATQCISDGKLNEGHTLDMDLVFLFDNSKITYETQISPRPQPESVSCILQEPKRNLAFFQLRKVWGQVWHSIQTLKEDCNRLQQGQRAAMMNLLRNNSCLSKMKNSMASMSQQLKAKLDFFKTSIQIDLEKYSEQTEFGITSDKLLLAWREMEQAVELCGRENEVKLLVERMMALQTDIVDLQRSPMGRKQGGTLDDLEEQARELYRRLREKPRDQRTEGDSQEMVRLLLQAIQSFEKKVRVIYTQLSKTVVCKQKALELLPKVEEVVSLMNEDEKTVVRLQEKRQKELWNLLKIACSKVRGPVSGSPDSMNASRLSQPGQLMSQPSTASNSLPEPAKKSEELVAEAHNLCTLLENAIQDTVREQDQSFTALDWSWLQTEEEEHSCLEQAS
# [9] = molecular target: T3, Inhibitor of nuclear factor kappa-B kinase subunit beta (Homo sapiens); conditions: at 1 µM
# [10] = molecular target: T4, Inhibitor of nuclear factor kappa-B kinase subunit epsilon (Homo sapiens) (UniProt Q14164); conditions: at 0.1 µM;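 note: mean inhibition of IKKε reported, from the GSK PKIS dataset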
# T4 sequence (whole entry): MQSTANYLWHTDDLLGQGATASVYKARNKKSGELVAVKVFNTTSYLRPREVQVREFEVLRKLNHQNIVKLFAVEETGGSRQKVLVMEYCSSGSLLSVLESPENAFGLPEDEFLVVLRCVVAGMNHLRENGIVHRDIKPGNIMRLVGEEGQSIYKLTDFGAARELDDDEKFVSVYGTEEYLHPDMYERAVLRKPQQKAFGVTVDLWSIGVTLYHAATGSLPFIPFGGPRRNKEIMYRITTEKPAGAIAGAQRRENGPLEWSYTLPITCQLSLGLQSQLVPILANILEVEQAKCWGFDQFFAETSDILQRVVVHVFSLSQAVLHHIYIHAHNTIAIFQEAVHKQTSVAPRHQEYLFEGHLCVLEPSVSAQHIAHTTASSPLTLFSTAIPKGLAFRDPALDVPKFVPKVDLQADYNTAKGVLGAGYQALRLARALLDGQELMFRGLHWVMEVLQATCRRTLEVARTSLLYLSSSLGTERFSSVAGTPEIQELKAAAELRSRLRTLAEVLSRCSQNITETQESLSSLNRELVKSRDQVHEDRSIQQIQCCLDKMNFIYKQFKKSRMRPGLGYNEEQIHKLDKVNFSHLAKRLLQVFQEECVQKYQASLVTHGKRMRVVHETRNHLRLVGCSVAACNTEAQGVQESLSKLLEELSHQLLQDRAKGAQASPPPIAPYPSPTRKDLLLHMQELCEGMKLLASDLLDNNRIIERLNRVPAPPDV
# Casein kinase II subunit alpha (Homo sapiens), sequence (P68400 whole entry, looked up): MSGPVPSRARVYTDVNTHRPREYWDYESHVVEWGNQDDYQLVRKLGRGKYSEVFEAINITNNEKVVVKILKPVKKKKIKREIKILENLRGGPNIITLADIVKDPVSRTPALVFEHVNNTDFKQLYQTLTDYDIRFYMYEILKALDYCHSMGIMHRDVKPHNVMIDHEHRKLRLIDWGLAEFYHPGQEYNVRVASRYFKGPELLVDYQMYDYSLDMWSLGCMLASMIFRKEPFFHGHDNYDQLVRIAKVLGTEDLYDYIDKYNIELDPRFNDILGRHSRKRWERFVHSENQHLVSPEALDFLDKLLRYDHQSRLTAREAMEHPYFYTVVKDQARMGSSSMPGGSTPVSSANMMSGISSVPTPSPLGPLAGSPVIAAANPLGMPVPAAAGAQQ
# Sphingosine kinase 1 (Homo sapiens), sequence (Q9NYA1 whole entry): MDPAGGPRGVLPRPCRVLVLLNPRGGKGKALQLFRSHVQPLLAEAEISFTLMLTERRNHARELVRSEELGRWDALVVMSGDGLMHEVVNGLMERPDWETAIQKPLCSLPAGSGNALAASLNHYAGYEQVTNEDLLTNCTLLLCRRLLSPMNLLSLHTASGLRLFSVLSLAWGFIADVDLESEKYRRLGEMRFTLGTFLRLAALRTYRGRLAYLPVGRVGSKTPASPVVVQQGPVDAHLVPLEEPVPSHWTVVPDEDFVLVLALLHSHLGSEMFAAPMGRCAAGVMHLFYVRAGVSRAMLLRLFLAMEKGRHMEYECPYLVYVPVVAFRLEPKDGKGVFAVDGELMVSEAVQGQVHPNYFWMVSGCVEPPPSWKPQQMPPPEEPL
structure (smiles),measurement,setting,value
Nc1nccc(C#Cc2cncnc2Nc2ccc(OCc3cccc(F)c3)c(Cl)c2)n1,inhibition,[1],-0.71%
same,inhibition,[2],0.13%
same,inhibition,[3],-9.13%
same,inhibition,[4],1.6%
same,inhibition,[5],2.69%
same,inhibition,[6],7.39%
same,inhibition,[7],2.46%
same,inhibition,[8],2.27%
same,inhibition,[9],-0.17%
same,inhibition,[10],4.71%
